Laboratory results published in PubChem BioAssay (NCI).
Compounds without any hit were thinned out: in the full panel of roughly 83,000, 20% have a hit.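 In brief: 96-well plates, 48 h treatment, single concentration, percent growth endpoint.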 Activity calls are given as the source filed them. How the source made its calls: active means growth percent below 10; inactive means the rest.

Each compound was assayed on SW-620 colon (assay: NCI-60 one-dose screen, 48 h (100 = growth as untreated, 0 = no growth, -100 = all killed)). Details: 10 µM.

| SMILES | growth |
| --- | --- |
| COc1ccc2[nH]c(=O)c(CSc3ccc(Nc4nccc(-c5ccc(Cl)cc5)n4)cc3)cc2c1 | 105% (inactive) |
| COc1cccc2nc(Nc3cccc(NC(=O)c4ccc(CN5CCCN(C)CC5)c(C(F)(F)F)c4)c3)ccc12 | -97.5% (active) |
| COc1cc(C2CC(c3ccc(C)cc3)=Nc3c(N)nc(N)nc3N2)ccc1Oc1nc(Nc2ccc(F)cc2)nc(N(C)C)n1 (centres undefined) | 58.8% (inactive) |
| CC(=O)Nc1ccc(-c2cn(-c3cccc(C(=O)Nc4ccc(Cl)c(C(F)(F)F)c4)c3)nn2)cn1 | -75.5% (active) |
| COc1ccc(OC)c(/C=N/NC(=O)c2ccc3nc(-c4ccc(Cl)cc4)[nH]c3c2)c1 | 92% (inactive) |
| CC1=N/C(=C\c2ccc(N(C)C)cc2)C(=O)N1CCc1ccc(S(N)(=O)=O)cc1 | 112% (inactive) |
| Cc1ccc(-c2cc(C(=O)N=Nc3c(O)[nH]c4ccc(Br)cc34)c3ccccc3n2)cc1 | 34.1% (inactive) |
| COc1ccccc1C(=O)NNC(=O)CSc1nc2c(c(=O)[nH]1)CCCC2 | 112% (inactive) |
| C=C1CCC2C3(C)COC(c4cccc(F)c4)OC3CCC2(C)C1CC(O)C1=CCOC1=O (centres undefined) | 6.42% (active) |
| Nc1nnc(-c2c[nH]c3ccc(F)cc23)c(-c2c[nH]c3ncccc23)n1 | 73.6% (inactive) |
| CC(=O)NS(=O)(=O)c1ccc(NC(=O)CSC2=NC(c3ccccc3)C(C(C)=O)=C(C)N2)cc1 (centres undefined) | 106% (inactive) |
| COC1=C[C@@]23CCC(=O)N2CCc2cc4c(cc2[C@H]3[C@H]1OC(=O)C(C)(C)O)OCO4 | 105% (inactive) |
| Nc1nc(-c2ccccc2)cs1 | 70.5% (inactive) |
| C/C(=N\NC(N)=S)c1ccc(Nc2nc(SC(C)C)nc(-c3ccccc3)c2C#N)cc1 | 85.8% (inactive) |
| COc1ccc(-c2cc(-c3cc(C(=O)c4ccc(Br)cc4)n4ccc(C)cc34)nc(N)c2C#N)cc1 | 92.3% (inactive) |
| CC(=O)Nc1ccc(-n2cnc3cc(-c4ccc(NS(C)(=O)=O)cc4)ccc32)cc1 | 71.5% (inactive) |
| O=c1cc(-c2ccccc2)oc2cc(OCCCCNCc3ccccc3)cc(O)c12 | -39.1% (active) |
| C/C(=N\N=C\c1ccc(Cl)c([N+](=O)[O-])c1)c1ccc2c(c1)Nc1ccccc1S2 | 6.06% (active) |
| N#Cc1c(-c2ccc(Cl)cc2)cc(-c2ccccc2)nc1OCc1ccccc1 | 84% (inactive) |
| COc1cccc(/C=N/NC(=O)c2ccc3nc(-c4ccc(Cl)cc4)[nH]c3c2)c1O | -77.1% (active) |

Each compound was assayed on MCF7 breast in the same assay as above. Details: 10 µM.

| SMILES | growth |
| --- | --- |
| O=S(=O)(Nc1ncccn1)c1ccc(-n2c(-c3ccccc3)nc(-c3ccccc3)c2-c2ccccc2)cc1 | 71.1% (inactive) |
| COc1ccc(-c2cc(-c3cc(C(=O)c4ccccc4)n4ccc(C)cc34)nc(N)c2C#N)cc1 | 53.3% (inactive) |
| N#Cc1ccc(NC(=O)CSc2ccc(-c3ccc(Br)cc3)nn2)cc1 | 56.2% (inactive) |
| CCCn1c(O)c(N=Nc2nc(-c3cc4ccccc4oc3=O)cs2)c2cc(Br)ccc21 | 90.4% (inactive) |
| COc1cc2oc(-c3cccc(C(=O)Nc4ccc(Cl)cc4)c3)cc(=O)c2c(OCCNC(=O)CNC(=O)OC(C)(C)C)c1OC | 42% (inactive) |
| CCCCOc1ccc(Nc2nc3ccccc3nc2Nc2ccc(OCCCC)cc2)cc1 | 75.3% (inactive) |
| COc1cc(NC(=O)CSc2nnc(-c3ccc4nc(-c5ccc(Cl)cc5)[nH]c4c3)o2)cc(OC)c1OC | 29.1% (inactive) |
| O=C(NO)c1ccc(CNC(=O)[C@H]2Cc3c([nH]c4ccccc34)[C@H](c3ccc(Cl)cc3)N2)cc1 | 3% (active) |
| N#Cc1c(NC(=O)c2ccc(C(F)(F)F)c(Cl)c2)sc2c1CCC(=O)C2 | -3.57% (active) |
| O=C(Cc1ccc2c(c1)CN(C1CCC(=O)NC1=O)C2=O)NCc1cccc2ccccc12 (centres undefined) | 1.22% (active) |
| CCOC(=O)CNC(=O)CN(Cc1ccccc1)C(=O)[C@@]1(C)CCC[C@]2(C)[C@H]3C[C@H]4C(C(C)C)=C[C@]3(CC[C@H]21)[C@@H]1C(=O)OC(=O)[C@@H]14 | 30.7% (inactive) |
| O=C(NCCCCCCCCCC[P+](c1ccccc1)(c1ccccc1)c1ccccc1)c1ccc(-n2nc(-c3ccccc3O)nc2-c2ccccc2O)cc1 | -87% (active) |
| COc1ccc2[nH]c(=O)c(CSc3ccc(Nc4nccc(-c5ccc(Cl)cc5)n4)cc3)cc2c1 | 84.5% (inactive) |
| COc1cccc2nc(Nc3cccc(NC(=O)c4ccc(CN5CCCN(C)CC5)c(C(F)(F)F)c4)c3)ccc12 | -90% (active) |
| COc1cc(C2CC(c3ccc(C)cc3)=Nc3c(N)nc(N)nc3N2)ccc1Oc1nc(Nc2ccc(F)cc2)nc(N(C)C)n1 (centres undefined) | 5.19% (active) |
| CC(=O)Nc1ccc(-c2cn(-c3cccc(C(=O)Nc4ccc(Cl)c(C(F)(F)F)c4)c3)nn2)cn1 | -48.3% (active) |
| CC1=N/C(=C\c2ccc(N(C)C)cc2)C(=O)N1CCc1ccc(S(N)(=O)=O)cc1 | 91.8% (inactive) |

| SMILES | growth |
| --- | --- |
| Cc1ccc(-c2cc(C(=O)N=Nc3c(O)[nH]c4ccc(Br)cc34)c3ccccc3n2)cc1 | 28.5% (inactive) |
| COc1ccccc1C(=O)NNC(=O)CSc1nc2c(c(=O)[nH]1)CCCC2 | 95.8% (inactive) |
| C=C1CCC2C3(C)COC(c4cccc(F)c4)OC3CCC2(C)C1CC(O)C1=CCOC1=O (centres undefined) | 14.2% (inactive) |
| C=C1CCC2C3(C)COC(c4c(F)cccc4F)OC3CCC2(C)C1C/C=C1/C(=O)OCC1O (centres undefined) | -12.6% (active) |
| Nc1nnc(-c2c[nH]c3ccc(F)cc23)c(-c2c[nH]c3ncccc23)n1 | 34% (inactive) |
| CC(=O)NS(=O)(=O)c1ccc(NC(=O)CSC2=NC(c3ccccc3)C(C(C)=O)=C(C)N2)cc1 (centres undefined) | 95.2% (inactive) |
| COC1=C[C@@]23CCC(=O)N2CCc2cc4c(cc2[C@H]3[C@H]1OC(=O)C(C)(C)O)OCO4 | 92.7% (inactive) |
| Nc1nc(-c2ccccc2)cs1 | 39.7% (inactive) |
| COC(=O)c1c(C(=O)OC)c2n(c1C)[C@@H]([C@@H](C)[C@H]1CC[C@H]3[C@@H]4CCC5=CC(=O)CC[C@]5(C)[C@H]4CC[C@]13C)SC2 | 4.29% (active) |
| C/C(=N\NC(N)=S)c1ccc(Nc2nc(SC(C)C)nc(-c3ccccc3)c2C#N)cc1 | 64.2% (inactive) |
| COc1ccc(-c2cc(-c3cc(C(=O)c4ccc(Br)cc4)n4ccc(C)cc34)nc(N)c2C#N)cc1 | 79.1% (inactive) |
| CC(=O)Nc1ccc(-n2cnc3cc(-c4ccc(NS(C)(=O)=O)cc4)ccc32)cc1 | 16.8% (inactive) |
| O=c1cc(-c2ccccc2)oc2cc(OCCCCNCc3ccccc3)cc(O)c12 | -64.1% (active) |
| C/C(=N\N=C\c1ccc(Cl)c([N+](=O)[O-])c1)c1ccc2c(c1)Nc1ccccc1S2 | 6.3% (active) |
| N#Cc1c(-c2ccc(Cl)cc2)cc(-c2ccccc2)nc1OCc1ccccc1 | 53.8% (inactive) |
| COc1cccc(/C=N/NC(=O)c2ccc3nc(-c4ccc(Cl)cc4)[nH]c3c2)c1O | -78.5% (active) |
| COc1ccc(/C(CSc2nnc(-c3c[nH]c4ccccc34)n2-c2ccccc2)=N/O)cc1 | 14.5% (inactive) |
